Data on 39 compounds can be found in the supplement of paper PMC3484114.

Structures are written as SMILES. ± gives the standard deviation.

The experiment deals with OVCAR-3-derived ovarian cancer stem-like cells (spheroids). Nature of the experiment: cell growth relative to untreated control; higher = more growth (less inhibition). The following applies: 2.29 µM; 96 h. The procedure, abridged: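 OVCAR-3 spheroid-derived stem-like cells were trypsin-dissociated, seeded at 50,000 cells/mL in stem cell medium in ultra-low attachment 96-well plates and preincubated 24 h. Compounds were then added at 2.29 uM for 96 h at 37°C, 5% CO2, in 4 replicate wells. Viability was read as TOX8 resazurin fluorescence (ex 560/em 590 nm) after 4 h. Percent growth was calculated relative to untreated wells after blank subtraction and Grubbs outlier removal.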
With `CNC(=O)c1cc(NC(=O)N(CCC#N)CCN(C(=O)N[C@@H](Cc2ccccc2)C(=O)N[C@@H](CC(C)C)C(=O)NC)c2ccccc2)ccc1OC`, the cell growth amounted to 98.9 ± 15%.
Regarding `O=S(=O)(O)SC/C=C/CSS(=O)(=O)O`, the cell growth was found to be 143 ± 16%.
Regarding `C=C1C(=O)C23CC[C@@H]4C(C)(C(=O)OC)CCCC4(C)[C@@H]2CCC1(O)C3` (some centres undefined), the cell growth is 13 ± 5.5%.
The result for `O=S(=O)(O)c1cc(N=Nc2cc(S(=O)(=O)O)c3cccnc3c2O)ccc1/C=C/c1ccc(N=Nc2cc(S(=O)(=O)O)c3cccnc3c2O)cc1S(=O)(=O)O` reads 93.7 ± 14%; that for `Oc1cc2c3c(c1)c1cc4c(cc1c[n+]3CC2)OCO4`, 97.7 ± 13%.
In the case of `CN(C)c1ccc2c(SCC(=O)OCC(=O)[C@@]3(O)CC[C@H]4[C@@H]5CCC6=CC(=O)C=C[C@]6(C)[C@H]5C(=O)C[C@@]43C)c3ccc(N(C)C)cc3nc2c1` it was 59.1 ± 8.1%.
In the case of `c1coc(CNc2ncnc3[nH]ncc23)c1` it was 37.7 ± 8.4%.
`Nc1nc2c(ncn2[C@@H]2O[C@H](CO)[C@@H](O)[C@H]2O)c(=O)[nH]1` came in with a cell growth of 107 ± 11%.
In the case of `Cc1c(Cl)cccc1NC(=O)c1cccc([N+](=O)[O-])c1O` it was 106 ± 20%; in that of `NC(=S)N/N=C/c1ccc(OC(=O)COc2ccccc2Cl)cn1`, 90.5 ± 27%.
`CC(=O)c1sc2c(c1OC(=O)c1ccc(Cl)cc1Cl)c(=O)n(-c1ccccc1)c(=S)n2-c1ccccc1` registered a cell growth of 94.1 ± 24%.
In the case of `O=C(CCc1ccccc1)On1nnc2ccccc2c1=O` it was 79 ± 18%.
Compound `CCCCCCCCCCCCCCCCCCOCC(COP(=O)([O-])OCC[N+](C)(C)C)OC` (centres undefined) gave a cell growth of 93 ± 25%.
The result for `NC(=O)c1c([N+](=O)[O-])cc(C(F)(F)F)cc1[N+](=O)[O-]` reads 63.9 ± 13%; that for `Cc1nc2c(nc1C)C(=O)c1ccccc1C2=O`, 54.6 ± 6.1%; that for `N#CC(=C1C=CC(=NO)C=C1)c1ccc(Cl)cc1`, 91.1 ± 17%.
`Nc1ncnc2c(C3OC(CO)C(O)C3O)[nH]nc12` (centres undefined): the cell growth is 23.9 ± 5.3%.
In the case of `C=C1C(=O)C2=CC1CCC(=O)C1(C)CCC(OC(C)=O)C(C)(C)C1CC2O` (centres undefined) it was 30.4 ± 11%; in that of `O=C1c2ccccc2C(=O)c2c(O)c(NCCNCCO)cc(O)c21`, 82.8 ± 24%; in that of `CCOC(=O)CNC(=O)NC12CC3CC(CC(C3)C1)C2`, 95.4 ± 18%.
The result for `CCOC(=O)c1ccc(-c2cc(C)no2)[nH]1` reads 54.8 ± 10%; that for `O=C(O)CC(NC(=O)CP(=O)(O)O)C(=O)O` (centres undefined), 106 ± 16%.
The result for `CCC1=C(C[C@H]2NCCc3cc(OC)c(OC)cc32)C[C@H]2c3cc(OC)c(OC)cc3CCN2C1` reads 21.1 ± 7.4%; that for `CCN(CC)CC(C)(C)C(=O)/C=C/c1ccc(C)cc1`, 80.7 ± 22%; that for `CC(=O)O[C@]1(C(C)=O)CC[C@H]2[C@@H]3C[C@H](C)C4=CC(=O)C=C[C@]4(C)[C@@]3(F)[C@@H](O)C[C@@]21C`, 130 ± 81%.
Compound `Cc1ccc(NC(=O)c2cccc([N+](=O)[O-])c2O)c([N+](=O)[O-])c1` came in with a cell growth of 86.3 ± 17%.
`CCN(CC)CCOc1ccccc1/C=C/c1noc2ccccc12` showed a cell growth of 79.3 ± 18%.
The result for `COC(=O)c1ccc(NCc2cc(O)ccc2O)cc1` reads 108 ± 12%; that for `O=C1/C(=C\c2ccccc2)CN(C(=O)/C=C/c2ccccc2)C/C1=C\c1ccccc1`, 74.7 ± 18%.
The result for `COCC(=O)OC1CCn2c1nc1c2C(=O)C(C)=C(NC(C)=O)C1=O` (centres undefined) reads 76.1 ± 12%.
In the case of `CN(C)[C@@H]1C(=O)C(C(N)=O)=C(O)[C@@]2(O)C(=O)C3=C(O)c4c(O)cccc4C[C@H]3C[C@@H]12` it was 57.8 ± 20%; in that of `O=NN(CCCl)C(=O)NCc1ccc[n+]([O-])c1`, 76.9 ± 13%; in that of `O=C(C[n+]1ccc2ccccc2c1)c1ccc2ccc3ccccc3c2c1`, 95.1 ± 31%.
`Nc1nc(-c2cccs2)cs1` gave a cell growth of 57.1 ± 11%.
Consider `COc1ccc(NC(=O)C(=O)/C=C(\O)c2ccccc2)cc1`, for which the cell growth is 107 ± 46%.
Regarding `CO[C@H](C(=O)[C@@H](O)[C@@H](C)O)[C@@H]1Cc2cc3cc(O[C@H]4C[C@@H](O[C@H]5C[C@@H](O)[C@H](O)[C@@H](C)O5)[C@H](O)[C@@H](C)O4)c(C)c(O)c3c(O)c2C(=O)[C@H]1O[C@H]1C[C@@H](O[C@H]2C[C@@H](O[C@H]3C[C@](C)(O)[C@H](O)[C@@H](C)O3)[C@@H](O)[C@@H](C)O2)[C@H](O)[C@@H](C)O1`, the cell growth is 10.8 ± 3.6%.
In the case of `OCC1OC(n2cnc3c(SCc4ccccc4)ncnc32)C(O)C1O` (centres undefined) it was 118 ± 33%; in that of `O=c1cccccc1O`, 92.1 ± 38%; in that of `CC(=O)Oc1ccc(C(c2ccc(OC(C)=O)cc2)c2ccccn2)cc1`, 20.8 ± 5.2%.
